Experimental data taken from PubChem BioAssay (NCATS).
Results filed as inconclusive are left out. A number with no mark means an inactive call. The call rests on the fitted dose curve; in most records, active means well fitted curve in the direction sought with a large enough effect; inconclusive means small, poorly fitted or top-dose-only effect, or another doubt; inactive means no such curve, though single readings can be large or run the other way.

The compounds below were run against Metallo-beta-lactamase type 2 (Klebsiella pneumoniae) (UniProt C7C422) (assay: qHTS to identify inhibitors of the New Delhi Metallo-beta-lactamase (NDM): assay validation screen against the NCATS LOPAC Collection (AID 1794843;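 further: nitrocefin turnover by NDM-1 measured as 485 nm absorbance at plateau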)). Settings: NDM-1 enzyme, nitrocefin hydrolysis, absorbance 485 nm; series mostly up to 38.4 µM; activity change, negative = inhibition: at the top concentration.
Source text: Assay Submitter (PI): James Inglese Ph.D., Patricia Dranchak Ph.D., Mahesh Aitha Ph.D.
Assay Development and Screening Technology Laboratory (ADST)
National Center for Advancing Translational Sciences (NCATS), Rockville, MD
National Institute of Health (NIH), Bethesda, Maryland
The metallo-beta-lactamases (MBL) are a main antibiotic resistance mechanism evolved by bacteria. There is an urgent clinical need for MBL inhibitors to mitigate this growing threat. To support a machine-based learning study, qHTS has been used to experimentally test inhibitors identified by prediction tools.
PROTOCOL TABLE (as described by Inglese et al., 2007)
SEQUENCE No. (e.g., 1, 2, 3, etc.); […] (e.g., enzyme, Incubation, Reagent, etc.); VALUE; DESCRIPTION
1; NDM-1; 4 uL of 3 nM enzyme in 50 mM HEPES (pH 7.0), 1 uM Zn2SO4, 0.01% Tween20; Use BioRaptr to dispense into Aurora black, clear bottom low base 1536-well plates
2; Compounds; 23 nL; Use Pin Tool (Wako) to transfer DMSO control and library compounds in DMSO
4; Reagent; 2 uL of 50 uM nitrocefin
6; Detector; Absorbance at 485 nm (bandwidth = 5 nm, 25 flashes/well) on Tecan Infinity
NOTES (numbers refer to sequence above)
1; Column 1 of each plate received assay buffer without enzyme and columns 2-48 received enzyme for a final assay concentration of 2 nM.
2; Control plate contained DMSO in columns 1, 2, 3, and 4.
3; Compound interaction with enzyme.
5; Substrate interaction with enzyme, plateau phase of kinetics.
6; Default reader settings were applied for absorbance read at 485 nm, bandwidth = 5 nm, 25 flashes/well.
Inglese J, Shamu CE, Guy RK. 2007. Reporting data from high-throughput screening of small-molecule libraries. Nat Chem Biol. doi:10.1038/nchembio0807-438
Yasgar A, Shinn P, Jadhav A, Auld D, Michael S, Zheng W, Austin CP, Inglese J, Simeonov A. 2008. Compound Management for Quantitative High-Throughput Screening. J Lab Autom 13:79 - 89. doi:10.1016/j.jala.2007.12.004
On the % scale 0 is the no-effect control and ±100 the full control effect.

Sequence of Metallo-beta-lactamase type 2 (Klebsiella pneumoniae) (C7C422 whole entry, looked up): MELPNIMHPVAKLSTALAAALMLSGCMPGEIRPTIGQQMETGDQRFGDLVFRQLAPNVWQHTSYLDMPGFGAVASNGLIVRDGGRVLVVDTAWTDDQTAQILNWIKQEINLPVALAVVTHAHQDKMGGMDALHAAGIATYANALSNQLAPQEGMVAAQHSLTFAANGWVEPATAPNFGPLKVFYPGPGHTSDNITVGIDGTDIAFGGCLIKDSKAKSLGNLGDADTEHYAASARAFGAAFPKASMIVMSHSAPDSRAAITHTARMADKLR

Compound	activity change, negative = inhibition
CCCN(CCC)C(=O)C(CCC(=O)O)NC(=O)c1ccccc1 (stereo not given)	-0.495%
CCC(=O)c1ccc2c(c1)N(CCCN(C)C)c1ccccc1S2	3.81%
CN(C)CCCN1c2ccccc2Sc2ccc(C(F)(F)F)cc21	6.15%
CCN1CCC[C@H]1CNC(=O)c1c(O)c(Cl)cc(Cl)c1OC	-10.3%
CN1C(=O)CC[C@H]1c1cccnc1	-1.59%
CC(=O)[C@]1(O)Cc2c(O)c3c(c(O)c2[C@@H](O[C@H]2C[C@H](N)[C@H](O)[C@H](C)O2)C1)C(=O)c1ccccc1C3=O	13.6%
NC(=O)N1c2ccccc2C=Cc2ccccc21	-8.81%
NC(=O)c1ncn([C@@H]2O[C@H](CO)[C@@H](O)[C@H]2O)c1O	-9.2%
CCCCCN(CCCCC)C(=O)C(CCC(=O)O)NC(=O)c1ccc(Cl)c(Cl)c1 (stereo not given)	6.24%
CC(C)(C)NCC(O)c1cc(O)cc(O)c1 (stereo not given)	-5.15%
CCOC(=O)C1=C(C)NC(C)=C(C(=O)OC)C1c1cccc([N+](=O)[O-])c1 (stereo not given)	-2.5%
CN(C)CCCN1c2ccccc2Sc2ccccc21	-1.45%
C=CCc1ccccc1OCC(O)CNC(C)C (stereo not given)	1.78%
CC(C)NNC(=O)c1ccncc1	-0.246%
Cc1nnc(SCC2=C(C(=O)O)N3C(=O)[C@@H](NC(=O)Cn4cnnn4)[C@H]3SC2)s1	-11.3%
C[C@]12CCC(=O)C=C1CC[C@@H]1[C@@H]2CC[C@@]2(C)[C@H]1CC[C@]2(O)C(=O)CO	-0.117%
CCc1c(C)[nH]c2c1C(=O)C(CN1CCOCC1)CC2 (stereo not given)	-13.1%
C#CCN(C)CCCOc1ccc(Cl)cc1Cl	-5.95%
Cc1ccc(Cl)c(Nc2ccccc2C(=O)O)c1Cl	-9.38%
c1cc(CN2CCCCC2)cc(OCCCNc2nc3ccccc3s2)c1	-3.07%

Compound	activity change, negative = inhibition
CCc1cccc(N(C)C(N)=Nc2cccc3ccccc23)c1	-0.622%
CCCOc1ccccc1-c1nc2n[nH]nc2c(=O)[nH]1	6.85%
CN(C)C(=O)Oc1cccc([N+](C)(C)C)c1	7.28%
CC(C)(C)c1ccc(C(=O)CCCN2CCC(OC(c3ccccc3)c3ccccc3)CC2)cc1	-1.55%
CCn1nc(C(=O)O)c(=O)c2cc3c(cc21)OCO3	-14%
O=C(CCNNC(=O)c1ccncc1)NCc1ccccc1	0.563%
OCCN1CCN(CC/C=C2/c3ccccc3Sc3ccc(C(F)(F)F)cc32)CC1	-13.3%
Fc1ccc(C(c2ccc(F)cc2)N2CCN(C/C=C/c3ccccc3)CC2)cc1	-18.8%
CCN(CC)CCNC(=O)c1cc(S(C)(=O)=O)ccc1OC	24.1%
Nc1nc(N)c2nc(-c3ccccc3)c(N)nc2n1	3.23%
CC(C)[N+](C)(CCOC(=O)C1c2ccccc2Oc2ccccc21)C(C)C	-11.5%
CCOC(=O)C1=C(C)NC(C)=C(C(=O)OC)C1c1cccc(Cl)c1Cl (stereo not given)	12.4%
CO[C@@]1(NC(=O)CSCC#N)C(=O)N2C(C(=O)O)=C(CSc3nnnn3C)CS[C@@H]21	-11.1%
CCCC(C(=O)OCCN(CC)CC)(c1ccccc1)c1ccccc1	0.792%
OC(CCN1CCCCC1)(c1ccccc1)C1CCCCC1 (stereo not given)	-3.04%
COc1ccc([C@@H]2Sc3ccccc3N(CCN(C)C)C(=O)[C@@H]2OC(C)=O)cc1	5.34%
CC(C)(Oc1ccc(CCNC(=O)c2ccc(Cl)cc2)cc1)C(=O)O	14.6%
COCCc1ccc(OCC(O)CNC(C)C)cc1 (stereo not given)	1.32%
CN1CCN(C2=Nc3ccccc3Oc3ccc(Cl)cc32)CC1	2.55%
O=C1NCN(c2ccccc2)C12CCN(CCCC(c1ccc(F)cc1)c1ccc(F)cc1)CC2	6.86%
